# Measurements taken from PubChem BioAssay (Tox21).
# Values without a mark were called inactive. Activity calls are given as the source filed them. Calls follow the shape of the dose curve; as a rule, active = well fitted curve in the direction sought with a large enough effect in the repeat runs; inconclusive = weak or mixed curves; inactive = flat fitted curve, though single readings scatter.
# Test: qHTS assay to test for compound auto fluorescence at 535 nm (green) in HepG2 cells (AID 720675)
# Conditions: green autofluorescence 485/535 nm, 1 h; series mostly up to 91.3 µM
# Text: National Center for Advancing Translational Sciences [NCATS]
# NIH Chemical Genomics Center [NCGC]
# U.S. Environmental Protection Agency [EPA]
# National Institutes of Environmental Health Sciences [NIEHS]
# National Toxicology Program [NTP]
# U.S. Food and Drug Administration [FDA]
# Compound auto fluorescence often interferes with screening of the compound library against various biological targets and signaling pathways. Some of these compounds may have fluorophoric properties. Such properties may interfere with the assay outputs resulting in false positives and/or negatives. To decrease such complications and ensure the compound activities are relevant in terms of biological response, the Tox21 10K compound library was screened for auto fluorescence.
# From the fluorophores used as reporter signals in our screening assays, the auto fluorescence equivalencies of compounds against three fluorophores have been evaluated: Triamterene, Fluorescein and Rose Bengal sodium for blue, green and red fluorescence, respectively. The fluorescence intensities were measured using Excitation/Emission wavelengths at 405/460nm, 485/535nm and 540/590nm for blue, green and red labels, respectively. This assay includes the green fluorescence data.
# Tox21 Assay Protocol Summary:
# 2,000 HepG2 cells in 5 uL of culture medium (MEM containing 10% FBS) per well were dispensed into black wall/clear bottom 1536-well plates using a Multidrop Combi Dispenser (ThermoFisher Scientific, Waltham, MA). The assay plates were incubated overnight at 37 C to allow cell attachment to the well bottom, followed by the transfer of 23 nL compound or DMSO vehicle by a pintool work station (Kalypsys , San Diego, CA). After the assay plates were incubated for 1 hr at 37 C and 5% CO2, fluorescence intensities in the assay plates were measured by an Envision (PerkinElmer, Shelton, CT) plate reader using three labels for measuring blue, green and red fluorescence at […] 460, 535 and 590 nm respectively.
# % is scaled to controls: 0 for no effect and ±100 for the full control effect.
Compound,outcome,"fluorescence, % of fluorescein control"
CC(=O)/C(C)=C/C1C(C)=CCCC1(C)C (stereo not given),inactive,
CCN(CC)CCOc1ccc2c(c1)C(=O)c1cc(OCCN(CC)CC)ccc1-2,inactive,
CCC(C)N(C)C(=O)c1cc2ccccc2c(-c2ccccc2Cl)n1 (stereo not given),inactive,
CCCCCC(CO)CCC (stereo not given),inactive,
CC1(C)CCC(C)(C)c2cc(NC(=O)c3ccc(C(=O)O)cc3)ccc21,inactive,
CCCCCCCC/C=C\CCCCCCCC(N)=O,inactive,
CC(C)(C)C1CCCCC1O (stereo not given),inactive,
COCCCCCCCCOCCC[Si](C)(O[Si](C)(C)C)O[Si](C)(C)C,inactive,
CCCCCCCCCCCCC(=O)O,inactive,
Oc1ccc(O)c2c(O)cccc12,inactive,
N[C@H]1C(O)O[C@H](CO)[C@H](O)[C@@H]1O (stereo not given in full),inactive,
CCCCC(CC)COCCCN (stereo not given),inactive,
C=CC(=O)OCC(C)OCC(C)OCC(C)OC(=O)C=C (stereo not given),inactive,
CC(=O)OC/C=C/c1ccccc1,inactive,
O=S1(=O)N=C(O)c2ccccc21,inactive,
CCc1nn(C2CCCCC2)c2cc(C3(C#N)CCC(C(=O)O)CC3)ccc12 (stereo not given),inactive,
CC(C)(C)c1cc(CO)cc(C(C)(C)C)c1O,inactive,
O=c1c2ccccc2nnn1CCl,inactive,
CC(C)(C)c1cc(CCC(=O)OCC(COC(=O)CCc2cc(C(C)(C)C)c(O)c(C(C)(C)C)c2)(COC(=O)CCc2cc(C(C)(C)C)c(O)c(C(C)(C)C)c2)COC(=O)CCc2cc(C(C)(C)C)c(O)c(C(C)(C)C)c2)cc(C(C)(C)C)c1O,inactive,
Cc1cc(NC(=O)C(=O)O)cc(C)c1Oc1ccc(O)c2c1CCC2,inactive,

Compound,outcome,"fluorescence, % of fluorescein control"
O=C(O)C(c1ccc(Cl)cc1)c1ccc(Cl)cc1,inactive,
CCOc1cc(OCC)c(C(=O)CCC(=O)O)cc1OCC,inactive,
Cc1ccc(C(C)c2ccc(C)c(C)c2)cc1C,inactive,
CC1CCc2cc(F)cc3c(=O)c(C(=O)O)cn1c23 (stereo not given),inactive,
CCOC(=O)CC(C)C,inactive,
CC(=O)c1c(C)c([N+](=O)[O-])c(C(C)(C)C)c([N+](=O)[O-])c1C,inactive,
O=CNc1ccccc1,inactive,
O=C(O)COC(=O)Cc1ccccc1Nc1c(Cl)cccc1Cl,,-0.151% [at 18.6 µM]
CCCC[C@H]1CN(CC2CCOCC2)C(=O)OC12CCN(C1(C)CCN(C(=O)c3c(C)ncnc3C)CC1)CC2,inactive,
N#CCCNCCC#N,inactive,
Cn1sccc1=O,inactive,
Cc1ccc(C)o1,inactive,
CC(=O)O[C@@H]1C(=O)O[C@@H]2[C@H]1OC(=O)[C@@H]2OC(C)=O,inactive,
OCC1CC2CC1C1CCC(CO)C21 (stereo not given),inactive,
CCCC(C)C,inactive,
CC(=O)Nc1ccc(/C=N/NC(N)=S)cc1,inactive,
N#Cc1c(F)cccc1F,inactive,
CCOC(=O)CC(=O)c1cc(F)c(Cl)nc1Cl,inactive,
CC[C@H](C)[C@H](N)C(=O)O,inactive,
CCCCCCc1ccc(N)cc1,inactive,
